AF4-AF9 inh: inhibitors of AF4 peptide binding to AF9, primary screen, biochemical, AlphaScreen, biotin-AF4 peptide, FLAG-AF9, single point. Protein AF-9 (Homo sapiens), P42568. inhibition, % at 10 µM. 0.47% of 350,000 active. AID 651704, 2012;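 active = every replicate reaching a set inhibition limit, whatever the replicate mean, cut at about 25% in these data; inconclusive = mean inhibition reaches that limit but some replicates miss it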;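 also: 0% = plate neutral control median and 100% = total signal loss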
Target sequence (P42568 whole entry, looked up): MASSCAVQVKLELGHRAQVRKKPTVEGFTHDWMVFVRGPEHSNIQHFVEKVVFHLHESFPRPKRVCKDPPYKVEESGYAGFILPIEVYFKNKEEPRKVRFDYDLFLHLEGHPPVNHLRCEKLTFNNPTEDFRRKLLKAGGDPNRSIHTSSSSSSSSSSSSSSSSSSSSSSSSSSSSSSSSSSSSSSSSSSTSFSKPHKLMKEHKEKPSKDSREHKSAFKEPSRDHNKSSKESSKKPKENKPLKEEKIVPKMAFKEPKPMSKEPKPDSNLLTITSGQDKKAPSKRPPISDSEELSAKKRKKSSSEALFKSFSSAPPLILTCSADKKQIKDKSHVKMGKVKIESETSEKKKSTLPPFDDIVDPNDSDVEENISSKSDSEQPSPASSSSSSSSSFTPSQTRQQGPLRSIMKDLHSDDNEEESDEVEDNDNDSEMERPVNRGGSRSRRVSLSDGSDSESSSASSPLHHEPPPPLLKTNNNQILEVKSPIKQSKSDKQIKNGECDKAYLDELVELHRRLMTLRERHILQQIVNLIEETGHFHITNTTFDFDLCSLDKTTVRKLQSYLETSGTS
esBAF inh: Bmi1 luciferase reporter increase in mESCs, primary screen, esBAF inhibitor project, mouse ES cells, Bmi1 luciferase knock-in, single point; 24 h; 100% = twice the neutral-well signal; reporter increase, % at 12.5 µM; 2% of 350,000 active; AID 602393, 2012; in the data active = activation above about 40%; inconclusive = no clear call, values can overlap the other calls;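 also: 0% = median of the plate's neutral control wells and 100% = double that signal; a rise in the Bmi1 reporter signal indicates esBAF inhibition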
Wnt act: Wnt/beta-catenin pathway activators, primary screen, cell-based, plate reader, single point. activation, % at 9.35 µM. 1.2% of 300,000 active. Wnt/beta-catenin reporter cell assay, activator. AID 743398, 2014; in the data active = activation above about 30%, passing the limit was not always enough; inconclusive = no clear call, values can overlap the other calls;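 also: 0% = neutral control wells and 100% = positive control wells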
rRNA inh HTS: reduced GFP signal of wild-type E. coli, primary screen, bacterial rRNA inhibitor project, GFP/RFP fluorescence, OD600, single point; E. coli WT GFP vs humanized-ribosome RFP mutants, 24 h; active compounds read low; DMSO median 0, no signal -100; GFP signal change (wild-type ribosome), % (no concentration beside the values); 1.6% of 350,000 active; AID 720706, 2013;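 active = significant combined selectivity score with lowered wild-type GFP, culture density cut under 30%, mutant RFP and density less affected; inactive = any of these conditions unmet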
MITF TRPM1 HTS: activators of MITF-driven TRPM1 promoter reporter, primary screen, cell-based, SK-MEL-5, luciferase, single point. SK-MEL-5 TRPM1-promoter luciferase, 24 h; % of positive control, neutral wells = 0. activation, % at 12.5 µM. 0.75% of 300,000 active. AID 588334, 2011;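 active = mean activation of at least 80% with every replicate also reaching 80%; inconclusive = mean reaches 80% but some replicate falls short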;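 also: 0% = neutral control wells and 100% = parthenolide positive control wells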
AID977621: growth inhibition of wild-type GFP E. coli, dose response, H69 mutant RFP, cherry-pick. shares compounds with rRNA inh HTS. 1,900 tested, under 10 active. AID 977621, 2014. activity change, negative = inhibition at 50 µM. E. coli wild-type GFP strain growth, fluorescence, 24 h;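 active = Wild-type ribosome reporter drop at least double the humanized mutant ribosome reporter drop, growth loss under a set limit; inconclusive = no clear call, values can overlap the other calls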;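 also: wild-type GFP and H69 mutant RFP strains grown together 50/50 in each well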
AID977628: E. coli growth inhibition, wild-type GFP versus h24 humanized RFP strain, dose response, h24 mutant RFP vs wild-type GFP, cherry-pick; shares compounds with rRNA inh HTS; E. coli WT GFP strain growth, fluorescence, 24 h; activity change, negative = inhibition at 50 µM; 1,900 tested, under 10 active; AID 977628, 2014;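 active = compound lowering the normal-ribosome reporter at least twice as much as the humanized-ribosome reporter, growth loss under a set limit; inconclusive = no clear call, values can overlap the other calls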;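 also: wild-type GFP and h24 humanized RFP strains co-cultured 1 to 1 per well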
The depositor's hits bear a star. Rows were chosen to be rich in hits. Some 3.7% of all compounds tested hit in one or more screens of this group.

Results for O=C(c1ccc(Cl)c(S(=O)(=O)N2CCCC2)c1)N1CCCCC1 ?
AF4-AF9 inh: -2; Wnt act: 18; rRNA inh HTS: 6; MITF TRPM1 HTS: -5

What do the screens show for `C[C@@H]1CCCCO[C@@H](CN(C)C(=O)CCCN(C)C)[C@H](C)CN([C@@H](C)CO)C(=O)c2cc(NC(=O)Nc3ccc(C(F)(F)F)cc3)ccc2O1`?
esBAF inh: -2; rRNA inh HTS: -3

Results for O=C(CN1C(=O)NC2(CCCC2)C1=O)NCc1cccc(Cl)c1 ?
AF4-AF9 inh: 1; esBAF inh: 0; Wnt act: -6; rRNA inh HTS: 7; MITF TRPM1 HTS: -12

Results for O=C(N/N=C/c1c[nH]c2ccccc12)C1CC1(c1ccccc1)c1ccccc1 (stereo not given) ?
Wnt act: -7; MITF TRPM1 HTS: -11

What do the screens show for `COc1ccccc1OC(C)c1nnc(SCC(=O)Nc2c(C)n(C)n(-c3ccccc3)c2=O)n1-c1ccccc1` (stereo not given)?
AF4-AF9 inh: 0; Wnt act: -3; rRNA inh HTS: 1; MITF TRPM1 HTS: -2

Results for CC(=O)Nc1ccc(S(=O)(=O)Nc2cccc(-c3nc4cc(C)ccc4o3)c2)cc1 ?
AF4-AF9 inh: -1; esBAF inh: 15; Wnt act: 3; rRNA inh HTS: -18*; MITF TRPM1 HTS: 4; AID977621: -3.9

What do the screens show for `COc1ccc(CSc2nc3ccccc3c(=O)n2CCCN2CCOCC2)cc1F`?
AF4-AF9 inh: 5; esBAF inh: -7; Wnt act: 3; rRNA inh HTS: -28*; MITF TRPM1 HTS: 18; AID977621: -4.5; AID977628: -18

What do the screens show for `C[C@@H]1CN([C@H](C)CO)C(=O)c2cccc(NC(=O)c3ccncc3)c2O[C@@H]1CN(C)S(=O)(=O)c1ccc(Cl)cc1`?
AF4-AF9 inh: -2; esBAF inh: 4; rRNA inh HTS: -23*; AID977628: inconclusive

How did CCCn1nnnc1NCc1ccccc1OCc1cccs1 do in these assays?
AF4-AF9 inh: -1; esBAF inh: -7; Wnt act: -2; rRNA inh HTS: -20*; MITF TRPM1 HTS: -7; AID977621: -10

What do the screens show for `CC(=O)c1ccc(NC(=O)COC(=O)c2ccccc2Sc2ccccc2C#N)cc1`?
AF4-AF9 inh: -1; esBAF inh: -2; Wnt act: -1; rRNA inh HTS: 9; MITF TRPM1 HTS: -5

Results for CCc1cccc2c(C(=O)COC(=O)c3cnc(C)cn3)c[nH]c12 ?
AF4-AF9 inh: -2; esBAF inh: 1; Wnt act: 12; rRNA inh HTS: 2; MITF TRPM1 HTS: -1

What do the screens show for `CCn1c2ccc(C)cc2c2nnc(SCCN3CCOCC3)nc21`?
AF4-AF9 inh: 1; Wnt act: -3; rRNA inh HTS: -13; MITF TRPM1 HTS: 1

Results for COc1ccccc1C(C(C(=O)c1ccccc1)N1CCOCC1)N1CCOCC1 (stereo not given) ?
AF4-AF9 inh: 15; esBAF inh: 5; Wnt act: -3; rRNA inh HTS: -14*; MITF TRPM1 HTS: -8; AID977621: -7.1; AID977628: inconclusive

Results for CC(C)=NNc1ncnc2nc[nH]c12 ?
AF4-AF9 inh: -2; Wnt act: -4

What do the screens show for `C(=C(c1ccccc1)c1ccccc1)c1ccccn1`?
AF4-AF9 inh: 1; esBAF inh: -1; Wnt act: 1; rRNA inh HTS: -39*; MITF TRPM1 HTS: 2; AID977621: -1.8

How did CCc1cc2c(=O)n(Cc3ccccc3)c(SC3CCOC3=O)nc2s1 (stereo not given) do in these assays?
AF4-AF9 inh: 4; Wnt act: 1; rRNA inh HTS: -24*; MITF TRPM1 HTS: 7; AID977621: -17

What do the screens show for `CC(=O)c1ccc(Sc2ccccc2N)c([N+](=O)[O-])c1`?
AF4-AF9 inh: 5; Wnt act: 1; rRNA inh HTS: -16*; AID977628: -13

How did Cc1ccc(-n2nc(C)c3c(C)c(CCC(=O)O)c(C)nc32)cc1C do in these assays?
AF4-AF9 inh: -1; esBAF inh: -20; Wnt act: 2; rRNA inh HTS: -26*; MITF TRPM1 HTS: -11; AID977621: -15

How did C[C@@H]1CCCCO[C@@H](CN(C)C)[C@@H](C)CN([C@@H](C)CO)C(=O)c2cc(NC(=O)Nc3cccc4ccccc34)ccc2O1 do in these assays?
AF4-AF9 inh: 5; esBAF inh: 1; rRNA inh HTS: -3; AID977621: -7; AID977628: inconclusive

What do the screens show for `C/C=C/c1cnc2c(c1)C(=O)N([C@@H](C)CO)C[C@@H](C)[C@@H](CN(C)C(=O)Cc1ccccn1)O2`?
AF4-AF9 inh: -3; esBAF inh: -4

Results for COc1ccc(CN2CCN(Cc3nc4ccccc4s3)CC2CCO)c(C)c1C (stereo not given) ?
AF4-AF9 inh: 3; Wnt act: 0; rRNA inh HTS: -1; MITF TRPM1 HTS: -2

Results for COc1ccccc1NC(=O)CN1C(=O)COc2ccc(S(=O)(=O)N3CCCCCC3)cc21 ?
AF4-AF9 inh: 3; esBAF inh: 4; Wnt act: 1; rRNA inh HTS: 4; MITF TRPM1 HTS: 14

Results for O=C(NCC[C@@H]1CC[C@H](NC(=O)C2CCC2)[C@@H](CO)O1)Nc1ccc(Cl)cc1 ?
AF4-AF9 inh: 2; esBAF inh: 2; rRNA inh HTS: -5

What do the screens show for `COc1ccc(C2(c3ccc(OC)cc3)NC(=O)N(CC(=O)Nc3ccc(N4CCOCC4)cc3)C2=O)cc1`?
AF4-AF9 inh: 5; Wnt act: -2; rRNA inh HTS: 2; MITF TRPM1 HTS: -5

What do the screens show for `C(=C\c1nccc2c1[nH]c1ccccc12)/c1ccccc1`?
AF4-AF9 inh: -5; esBAF inh: 26; Wnt act: 12; rRNA inh HTS: -14; MITF TRPM1 HTS: 5

What do the screens show for `COc1cccc(NC(=O)N[C@@H]2CC[C@@H](CC(=O)N3CCOCC3)O[C@@H]2CO)c1`?
AF4-AF9 inh: -2; esBAF inh: -2; rRNA inh HTS: 0
